Source: PubChem BioAssay (EPA / NIEHS)
Several values for one entry are separate records, joined by “and”; a condition that tells them apart may be missing. Equal entries are not always repeated. Where a structure was tested more than once in an assay, its records may differ in their call. Activity calls are given as the source filed them. Rule for the calls: active = hit-call score of the fitted dose curve at least 0.9, where 1 is the maximum; inactive = score below 0.9.

assay: APR_HepG2_MitoticArrest_24hr: Apredica 24-hour HepG2 Assay for Mitotic Arrest (AID 2282910); conditions: high-content imaging, actives raise or lower the signal
How it was run: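 Compounds are dosed onto HepG2 cells across ten concentrations up to 200 uM for 24 hr. Cells are then fixed in 3.7% formaldehyde, permeabilised, and labelled for phospho-histone H3 and nuclei; images are scored by cell cycle analysis and fitted bidirectionally relative to DMSO.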

SMILES | AC50 | outcome
C#C[C@]1(O)CC[C@H]2[C@@H]3CCc4cc(O)ccc4[C@H]3CC[C@@]21C | 10.9 µM (active) | 
O=C(c1ccc(OCCN2CCCCC2)cc1)c1c(-c2ccc(O)cc2)sc2cc(O)ccc12 |  | inactive
C[C@]12CC[C@@H]3c4ccc(O)cc4CC[C@H]3[C@@H]1CC[C@@H]2O | 22.6 µM (active) | 
CC/C(=C(\c1ccccc1)c1ccc(OCCN(C)C)cc1)c1ccccc1 | 7.3 µM (active) and 6.94 µM (active) | 

assay: APR_HepG2_MitoMembPot_24hr: Apredica 24-hour HepG2 Assay for Mitochondrial Membrane Potential (AID 2282911); conditions: imaging, actives raise or lower the signal
How it was run: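 Cells are dosed for 24 hr across 0.39 to 200 uM with solvent held at 0.5% DMSO. They are then stained with 250 nM MitoTracker Red CMXRos for 30 min, fixed in 3.7% formaldehyde and imaged.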

SMILES | outcome | AC50
C#C[C@]1(O)CC[C@H]2[C@@H]3CCc4cc(O)ccc4[C@H]3CC[C@@]21C | inactive | 
O=C(c1ccc(OCCN2CCCCC2)cc1)c1c(-c2ccc(O)cc2)sc2cc(O)ccc12 | inactive | 
C[C@]12CC[C@@H]3c4ccc(O)cc4CC[C@H]3[C@@H]1CC[C@@H]2O | inactive | 
CC/C(=C(\c1ccccc1)c1ccc(OCCN(C)C)cc1)c1ccccc1 |  | 39.2 µM (active) and 24.9 µM (active)

assay: APR_HepG2_MitoMass_24hr: Apredica 24-hour HepG2 Assay for Mitochondrial Mass (AID 2282912); conditions: high-content imaging, actives raise or lower the signal
How it was run: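 HepG2 cells exposed 24 hr to 0.39–200 uM compound, 0.5% v/v DMSO, in duplicate. Stained before fixation with 250 nM MitoTracker Red CMXRos for 30 min, then imaged at 20x with Hoechst nuclei. Fitted in both directions against DMSO.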

SMILES | outcome | AC50
C#C[C@]1(O)CC[C@H]2[C@@H]3CCc4cc(O)ccc4[C@H]3CC[C@@]21C | inactive | 
O=C(c1ccc(OCCN2CCCCC2)cc1)c1c(-c2ccc(O)cc2)sc2cc(O)ccc12 | inactive | 
C[C@]12CC[C@@H]3c4ccc(O)cc4CC[C@H]3[C@@H]1CC[C@@H]2O | inactive | 
CC/C(=C(\c1ccccc1)c1ccc(OCCN(C)C)cc1)c1ccccc1 |  | 6.38 µM (active) and 7.4 µM (active)

assay: APR_HepG2_p53Act_24hr: Apredica 24-hour HepG2 Assay for p53 Activation (AID 2282913); conditions: high-content imaging, actives raise or lower the signal;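 note: p53 protein immunofluorescence averaged per cell in HepG2 with Hoechst nuclei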
How it was run: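 Human HepG2 liver cells; 24 hr cpd treatment, 0.39–200 uM, 0.5% DMSO final. Fixed in 3.7% formaldehyde, permeabilized with 0.5% Triton X-100, stained with anti-p53/Cy5 plus Hoechst 33342. Six images per well at 20x; gain or loss vs DMSO.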

SMILES | AC50 | outcome
C#C[C@]1(O)CC[C@H]2[C@@H]3CCc4cc(O)ccc4[C@H]3CC[C@@]21C | 87.5 µM (active) | 
O=C(c1ccc(OCCN2CCCCC2)cc1)c1c(-c2ccc(O)cc2)sc2cc(O)ccc12 |  | inactive
C[C@]12CC[C@@H]3c4ccc(O)cc4CC[C@H]3[C@@H]1CC[C@@H]2O | 25.1 µM (active) | 
CC/C(=C(\c1ccccc1)c1ccc(OCCN(C)C)cc1)c1ccccc1 | 16.1 µM (active) and 11.3 µM (active) | 

assay: APR_HepG2_CellCycleArrest_72hr: Apredica 72-hour HepG2 Assay for Cell Cycle Arrest (AID 2282914); conditions: high-content imaging, actives raise or lower the signal
How it was run: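 Read-out is Hoechst-stained nuclear DNA content measured by automated fluorescence imaging (20x, six images per well), fitted in both directions relative to DMSO. Human HepG2 liver cells received 0.39–200 uM compound for 72 hr at 0.5% v/v DMSO.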

SMILES | AC50 | outcome
C#C[C@]1(O)CC[C@H]2[C@@H]3CCc4cc(O)ccc4[C@H]3CC[C@@]21C | 27.9 µM (active) | 
O=C(c1ccc(OCCN2CCCCC2)cc1)c1c(-c2ccc(O)cc2)sc2cc(O)ccc12 |  | inactive
C[C@]12CC[C@@H]3c4ccc(O)cc4CC[C@H]3[C@@H]1CC[C@@H]2O |  | inactive
CC/C(=C(\c1ccccc1)c1ccc(OCCN(C)C)cc1)c1ccccc1 | 29.4 µM (active) | inactive

assay: APR_HepG2_CellLoss_72hr: Apredica 72-hour HepG2 Assay for Cell Loss (AID 2282915); conditions: high-content imaging
How it was run: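 Cell number comes from Hoechst 33342-labelled nuclei, imaged at 20x after 3.7% formaldehyde fixation. Dosing was 0.39–200 uM, ten concentrations in duplicate, 0.5% DMSO final, for 72 h. Bidirectional fit relative to DMSO baseline.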

SMILES | AC50 | outcome
C#C[C@]1(O)CC[C@H]2[C@@H]3CCc4cc(O)ccc4[C@H]3CC[C@@]21C | 34.6 µM (active) | 
O=C(c1ccc(OCCN2CCCCC2)cc1)c1c(-c2ccc(O)cc2)sc2cc(O)ccc12 |  | inactive
C[C@]12CC[C@@H]3c4ccc(O)cc4CC[C@H]3[C@@H]1CC[C@@H]2O | 28.6 µM (active) | 
CC/C(=C(\c1ccccc1)c1ccc(OCCN(C)C)cc1)c1ccccc1 | 13.3 µM (active) and 17.4 µM (active) | 

assay: APR_HepG2_P-H2AX_72hr: Apredica 72-hour HepG2 Assay for H2AX Phosphorylation (AID 2282916); conditions: imaging, actives raise or lower the signal;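 note: phospho-histone H2A.x immunostain intensity per cell marking DNA damage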
How it was run: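 HepG2 cells treated 72 h at 0.39–200 uM, 0.5% DMSO final, duplicates. Formaldehyde-fixed, Triton-permeabilised, immunostained for phospho-H2A.x with Hoechst; fluorescence imaged at 20x, bidirectional fit versus DMSO.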

SMILES | AC50 | outcome
C#C[C@]1(O)CC[C@H]2[C@@H]3CCc4cc(O)ccc4[C@H]3CC[C@@]21C | 70.6 µM (active) | 
O=C(c1ccc(OCCN2CCCCC2)cc1)c1c(-c2ccc(O)cc2)sc2cc(O)ccc12 |  | inactive
C[C@]12CC[C@@H]3c4ccc(O)cc4CC[C@H]3[C@@H]1CC[C@@H]2O | 30.7 µM (active) | 
CC/C(=C(\c1ccccc1)c1ccc(OCCN(C)C)cc1)c1ccccc1 | 53.9 µM (active) and 59 µM (active) | 

assay: APR_HepG2_MitoMembPot_72hr: Apredica 72-hour HepG2 Assay for Mitochondrial Membrane Potential (AID 2282917); conditions: imaging, actives raise or lower the signal
How it was run: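 Membrane potential read by MitoTracker Red CMXRos (250 nM, 30 min, pre-fixation) fluorescence imaging of HepG2 after 72 hr exposure. Ten concentrations, 0.39–200 uM, duplicate wells, 0.5% DMSO; fitted in both directions against DMSO baseline.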

SMILES | outcome | AC50
C#C[C@]1(O)CC[C@H]2[C@@H]3CCc4cc(O)ccc4[C@H]3CC[C@@]21C | inactive | 
O=C(c1ccc(OCCN2CCCCC2)cc1)c1c(-c2ccc(O)cc2)sc2cc(O)ccc12 | inactive | 
C[C@]12CC[C@@H]3c4ccc(O)cc4CC[C@H]3[C@@H]1CC[C@@H]2O | inactive | 
CC/C(=C(\c1ccccc1)c1ccc(OCCN(C)C)cc1)c1ccccc1 | inactive | 30.7 µM (active)

assay: APR_HepG2_MitoticArrest_72hr: Apredica 72-hour HepG2 Assay for Mitotic Arrest (AID 2282918); conditions: high-content imaging, actives raise or lower the signal
How it was run: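 Read-out is phospho-histone H3 immunofluorescence with Hoechst nuclear segmentation, imaged at 20x. Human HepG2 liver cells received ten concentrations (0.39–200 uM, final DMSO 0.5% v/v) for 72 hr before fixation. Gain or loss of signal was fitted relative to DMSO.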

SMILES | AC50 | outcome
C#C[C@]1(O)CC[C@H]2[C@@H]3CCc4cc(O)ccc4[C@H]3CC[C@@]21C | 58.1 µM (active) | 
O=C(c1ccc(OCCN2CCCCC2)cc1)c1c(-c2ccc(O)cc2)sc2cc(O)ccc12 |  | inactive
C[C@]12CC[C@@H]3c4ccc(O)cc4CC[C@H]3[C@@H]1CC[C@@H]2O | 32.8 µM (active) | 
CC/C(=C(\c1ccccc1)c1ccc(OCCN(C)C)cc1)c1ccccc1 | 9.78 µM (active) and 3.59 µM (active) | 

assay: APR_HepG2_MicrotubuleCSK_72hr: Apredica 72-hour HepG2 Assay for Microtubule CSK Stabilty (AID 2282919); conditions: HepG2 microtubule cytoskeleton, high-content imaging, actives raise or lower the signal
How it was run: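 Read-out is tubulin fluorescence intensity from high-content imaging of HepG2 cells, with nuclei identified by Hoechst 33342. Treatment lasts 72 h at 0.39–200 uM, and curves are fitted bidirectionally against the DMSO negative control.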

SMILES | outcome
C#C[C@]1(O)CC[C@H]2[C@@H]3CCc4cc(O)ccc4[C@H]3CC[C@@]21C | inactive
O=C(c1ccc(OCCN2CCCCC2)cc1)c1c(-c2ccc(O)cc2)sc2cc(O)ccc12 | inactive
C[C@]12CC[C@@H]3c4ccc(O)cc4CC[C@H]3[C@@H]1CC[C@@H]2O | inactive
CC/C(=C(\c1ccccc1)c1ccc(OCCN(C)C)cc1)c1ccccc1 | inactive

assay: APR_HepG2_P-H2AX_24hr: Apredica 24-hour HepG2 Assay for H2AX Phosphorylation (AID 2282920); conditions: high-content imaging, actives raise or lower the signal
How it was run: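 HepG2, 24 hr, cpd 0.39–200 uM (10 conc, duplicate), DMSO 0.5% v/v final. Fix 3.7% formaldehyde, Triton X-100 permeabilize, anti-phospho-H2A.x 1:200 + Hoechst 2 ug/mL. Imaged, bidirectional fit vs DMSO.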

SMILES | AC50 | outcome
C#C[C@]1(O)CC[C@H]2[C@@H]3CCc4cc(O)ccc4[C@H]3CC[C@@]21C | 83.4 µM (active) | 
O=C(c1ccc(OCCN2CCCCC2)cc1)c1c(-c2ccc(O)cc2)sc2cc(O)ccc12 |  | inactive
C[C@]12CC[C@@H]3c4ccc(O)cc4CC[C@H]3[C@@H]1CC[C@@H]2O | 24.5 µM (active) | 
CC/C(=C(\c1ccccc1)c1ccc(OCCN(C)C)cc1)c1ccccc1 | 11.6 µM (active) and 19.7 µM (active) | 
